Screening data (PubChem BioAssay)
Only a selection was taken, and hits are over-represented in it overall.
AMA1 RON2 block – AMA1-RON2 (P. falciparum) interaction inhibition; AlphaScreen AMA1-biotinylated RON2 peptide binding; 360,000 compounds, 0.2% hits; Potency, µM (doses to about 58.2 µM), inactives show at the highest dose activity change, negative = inhibition, actives largely listed as inhibitors; active = well fitted inhibition curve with a large enough effect; inconclusive = small, poorly fitted or top-dose-only effect; inactive = no such curve, though single readings can be large or run the other way;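 note: potency is the fitted concentration of half-maximal effect; 0% = vehicle wells and -100% = peptide control; nearly all actives have a fitted effect of over 45% in size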
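AMA1 (3D7) with his tag at 25 nM final met compounds first, then biotinylated RON2 peptide at 25 nM; detection used donor plus acceptor beads, 10 µg/mL apiece, read by AlphaScreen after 30 min at room temperature.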
Lassa entry inh – blocks Lassa virus binding to or entry into cells; Lassa virus pseudotype entry inhibition, cell reporter; Potency, µM (titrated, usually from 37.9 µM), for inactives: top-dose activity change, negative = inhibition, usual class: inhibitors; 300,000 compounds, 1.2% hits; AID 540256; calls by dose curve; tested in HEK293 cells; note: potency is the fitted concentration of half-maximal effect; % is set by controls: 0 for no effect and ±100 for the full control effect; nearly all actives have a fitted effect of over 50% in size
MARV entry inh – inhibitors of Marburg virus binding or cell entry. Marburg virus pseudotyped entry inhibition, cell reporter. AID 540276. Potency, µM (top dose mostly 37.8 µM), for inactives: top-dose activity change, negative = inhibition, usual class: inhibitors. 300,000 compounds, 1.8% hits; calls by dose curve; tested in HEK293 cells; note: potency is the fitted concentration of half-maximal effect; % is set by controls: 0 for no effect and ±100 for the full control effect
Shiga toxin inh – inhibitors of Shiga toxin in Vero cells; inhibition, % at 38.7 µM; 290,000 compounds, 9.2% hits; Vero cells, Shiga toxin protein synthesis inhibition reporter; in the data active = inhibition mostly above about 28%, no sharp cut-off; inactive = mostly below about 43%; note: 0% is about no effect
Cycloheximide cs – counter-screen for Shiga toxin inhibitors: cycloheximide protein synthesis inhibition; cell reporter, cycloheximide protein synthesis inhibition counterscreen; max response, %; 300,000 compounds, 12% hits; AID 2314; in the data active = max response mostly above about 13%, no sharp cut-off; inactive = mostly below about 14%; note: read at 38.3 µM for the half of the compounds with a filed dose; 0% is about no effect
* marks the source's active call; other numbers are inactive results; ? = inconclusive; . = not tested or not shown; ! = a repeat was not active; [ ] = dose if it differs, or a comment.

SMILES	AMA1 RON2 block	Lassa entry inh	MARV entry inh	Shiga toxin inh	Cycloheximide cs
O=C(O)c1ccc(N=C2c3ccccc3-c3ccccc32)cc1	-2.6%	7.5%[46.1 µM]	4.2%[46.1 µM]	.	.
Nc1cc(=O)nc(SCC(=O)Nc2ccc(F)cc2)n1-c1cccc(Cl)c1	.	-1.8%[46.1 µM]	?	.	.
CC(=O)N(C)c1ccc(OCC(O)Cn2c3ccc(Cl)cc3c3cc(Cl)ccc32)cc1 (stereo not given)	70.6%	?	11.2µM*	-8.2	-1.5
Cc1c(NC(=O)/C=C/c2ccc(S(=O)(=O)N3CCOCC3)cc2)c(=O)n(-c2ccccc2)n1C	4.3%	4.6%	0.0%[46.1 µM]	-5.2	-2.0
CC(=O)c1ccc(S(=O)(=O)Nc2cccc(-c3ccc(N4CCCCC4)nn3)c2)cc1	.	-23.2%[46.1 µM]	.	.	.
O=[N+]([O-])c1ccc(NCCOc2ccccc2Cl)nc1	8.9%	.	.	44.1*	29.1*
O=C(COC(=O)C1CC2CCCC(C1)C2=O)Nc1cccc(F)c1 (stereo not given)	1.8%	8.9%	?	.	.
CCOC(=O)CNC(=O)c1cc2c(=O)n3cccc(C)c3nc2n1C	.	8.4%[46.1 µM]	.	.	.
CCCOC(=O)c1ccc(NC(=O)CSC2=Nc3ccccc3C3CC=NN23)cc1 (stereo not given)	45.1%	1.7%	-2.7%	-5.6	5.1
CCOC(=S)SCc1cn2cccc(C)c2n1	0.4%	8.7%[46.1 µM]	2.7%[46.1 µM]	4.7	23.9*
CCN(CC)CCNC(=O)c1ccc(NC(=O)c2ccc(COc3ccccc3)cc2)cc1	-1.3%	16.1%[46.1 µM]	?	-7.4	29.0*
COC(=O)CC=C1c2ccccc2OC[C@@H](OC)[C@H]1C	.	.	2.4%[14.2 µM]	.	.
COc1ccc2nc(SCC(=O)/C(C#N)=C(\C)N)[nH]c2c1	6.8%	?	?	96.8*	46.6*
CC(C)(C)c1ccc(-c2noc(CCC(=O)Nc3cccnc3)n2)cc1	-3.1%	?	?	3.6	-3.2
CS(=O)(=O)N1CCCC(c2nc(-c3ccc(S(=O)(=O)NCc4ccccc4)cc3)no2)C1 (stereo not given)	6.6%	?	0.13µM*!	-25.3	-2.4
CCOC(=O)c1c(C)[nH]c(C2=NNC(=Nc3ccc(OCC)cc3)SC2)c1C	-20.6%	?	?	3.6	12.6*
O=c1oc2ccccc2c(Nc2cc3ccccc3cc2O)c1[N+](=O)[O-]	20.4%	?	?	111.5*	53.4*
Cc1cccc(NC(=O)c2cc(-c3c(C)cc(C)cc3O)n[nH]2)c1	21.1%	7.0%[46.1 µM]	10.2%[46.1 µM]	51.3*	27.6
O=C(NCCCN1CCOCC1)C1CCN(S(=O)(=O)c2ccccc2)CC1	0.8%	?	23.0%	.	.
CCOC(=O)c1cccc(NC(=O)c2cc(C)nn2-c2ccccc2)c1	1.0%	?	?	-4.5	-1.1
COc1cc2cc(/C=C/C(=O)c3ccco3)c(Cl)nc2cc1OC	-2.2%	-6.9%	?	68.0*	15.6
O=[N+]([O-])c1cccc(C([O-])=C(C(=S)Nc2cccc3ccccc23)[n+]2ccccc2)c1	19.3%	11.0%[46.1 µM]	?	.	.
CN(C)CCNC(=O)C(=O)NCC(c1cccnc1)N1CCN(c2ccccc2)CC1 (stereo not given)	.	-27.6%[46.1 µM]	.	.	.
Cc1nn(-c2ccccc2)c(C)c1C(=O)OCC(N)=O	-3.1%	.	.	-11.2	-1.2
COc1cccc(OC)c1C(=O)NNC(=O)c1cccc(COc2ccc3c(c2)CCC3)c1	115.1%	?	?	183.9*	64.8*
SMILES	AMA1 RON2 block	Lassa entry inh	MARV entry inh	Shiga toxin inh	Cycloheximide cs
COc1cccc(C(=O)Nc2ccc(NC(=O)Cc3ccccc3)cc2)c1	7.6%	-12.1%[46.1 µM]	-11.7%[46.1 µM]	-8.9	-3.0
COc1ccc(OCC(=O)N/N=C/c2cccn2-c2cccc(C(=O)O)c2)cc1	-21.1%	-8.8%	-6.4%[46.1 µM]	.	.
O=C1c2ccccc2C(=O)C1c1nccc2ccccc12	-20.5%	?	2.51µM*	96.7*	41.1*
Cc1c(C(=O)/C=C/N(C)C)nnn1-c1ccc(F)c(Cl)c1	1.5%	-29.8%[46.1 µM]	?	75.9*	32.8*
O=C(O)c1ccc(/C=N/NC(=O)C(O)(c2ccccc2)c2ccccc2)cc1	7.5%	5.9%[46.1 µM]	-1.4%[46.1 µM]	-8.8	-2.6
CC(Oc1cccnc1[N+](=O)[O-])C(=O)N1CCc2ccccc21 (stereo not given)	2.0%	11.5%	-17.6%	.	.
Cc1cccc(CC(=O)OCn2nnc3ccccc3c2=O)c1	-3.3%	.	.	-2.8	-1.5
COc1ccc(C(=O)N/C(=C\c2cccs2)c2nc3ccccc3[nH]2)cc1OC	-10.6%	4.0%	-5.8%	98.4*	21.5*
